In PubChem BioAssay (Tox21):
Results filed as inconclusive are left out. The source made the active and inactive calls. Unless noted, the call rests on the fitted dose curve.

Experiments:
[1] = qHTS assay to identify small molecule antagonists of the sonic hedgehog signaling (Shh) pathway (AID 1259369); further: nearly all actives have a fitted effect of over 45% in size; further: potency means the concentration at half of the fitted maximal effect
Method in brief: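 Screening used 3T3Gli1-Luc cells at 2,000 per well, compounds delivered in DMSO, and conditioned medium as agonist stimulus; plates incubated 24hr at 37 C and 5% CO2 before a 30min luciferase step.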

[2] = qHTS assay to identify small molecule agonists of the androgen receptor (AR) signaling pathway in the presence of an antagonist - cell viability counter screen (AID 1259379; active means well fitted curve in the direction sought with a large enough effect in the repeat runs; an effect the other way counts as inactive or inconclusive;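 further: MDA-kb2 human breast cancer cells carrying an MMTV luciferase reporter; series mostly up to about 92 µM; nearly all actives have a fitted effect of over 25% in size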)
Method in brief: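 In MDA-kb2 cells (human breast carcinoma, MMTV-luciferase), compounds at 15 concentrations plus 3.0uM nilutamide; 16 hr, 37C, 0% CO2; CellTiter-Fluor fluorescence read for viability.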

[3] = qHTS assay to identify small molecule agonists of the estrogen receptor beta (ER-beta) signaling pathway - cell viability counter screen (AID 1259380; active means well fitted curve in the direction sought with a large enough effect in the repeat runs; an effect the other way counts as inactive or inconclusive; further: nearly all actives have a fitted effect of over 30% in size)
Method in brief: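 Viability of ER-beta-UAS-bla HEK293T cells was determined by CellTiter-Glo luminescence following 16 hr treatment with test compounds at 37C.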

[4] = biological target: Androgen receptor (Homo sapiens) (UniProt P10275); assay: qHTS assay to identify small molecule agonists of the androgen receptor (AR) signaling pathway in the presence of an antagonist (AID 1259381); further: nearly all actives have a fitted effect of over 15% in size; further: potency means the concentration at half of the fitted maximal effect
Method in brief: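 Here, 15-concentration compound series were pin-transferred onto MDA-kb2 MMTV-luciferase cells already dosed with nilutamide (3.0uM final). After 16hr at 37C, ONE-Glo was added and luminescence read 30min later at room temperature.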

[5] = qHTS assay to identify small molecule antagonists of the estrogen receptor beta (ER-beta) signaling pathway - cell viability counter screen (AID 1259382; active means well fitted curve in the direction sought with a large enough effect in the repeat runs; an effect the other way counts as inactive or inconclusive; further: series mostly up to about 92 µM; nearly all actives have a fitted effect of over 55% in size)
Method in brief: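 Tox21 10K library tested in qHTS format on ER-beta-bla HEK293T cells stimulated with 1nM E2; 16 hr treatment at 37C. Same-well CellTiter-Glo luminescence served as the cell viability measure.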

[6] = biological target: Estrogen receptor (Homo sapiens) (UniProt P03372); assay: qHTS assay to identify small molecule agonists of the estrogen receptor alpha (ER-alpha) signaling pathway in the presence of an antagonist (AID 1259383); further: top concentration of the series differs between compounds; nearly all actives have a fitted effect of over 15% in size
Method in brief: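 In VM7Luc4E2 cells, 4,000 per well, compounds at 15 concentrations were co-incubated 22hr at 37C with 10.0nM final ICI-182,780. Luminescence from the stably transfected 4×ERE-luciferase reporter was recorded 30min after ONE-Glo addition.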

[7] = qHTS assay to identify small molecule agonists or antagonists of the thyroid stimulating hormone receptor (TSHR) signaling pathway - wild type cell line counter screen (AID 1259384)
Method in brief: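 Wild-type Hek293 cells, 800/well, 18 h at 37C, then compound with Ro20-1724 for 30 min RT. cAMP by HTRF (cAMP-d2/anti-cAMP cryptate), 1 h RT, fluorescence read. 15 concentrations, triplicates.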

[8] = biological target: Thyrotropin receptor (Homo sapiens) (UniProt P16473); assay: qHTS assay to identify small molecule antagonists of the thyroid stimulating hormone receptor (TSHR) signaling pathway (AID 1259385); further: nearly all actives have a fitted effect of over 20% in size
Method in brief: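 TSHR-HEK293 cells (800/well) plated 18 h, then compounds with Ro20-1724 and TSH at 1.5 ng/mL final, 30 min at room temperature. cAMP quantified by HTRF (cAMP-d2/anti-cAMP-cryptate, 1 h); 15 concentrations in triplicate.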

[9] = biological target: Estrogen receptor beta (Homo sapiens) (UniProt Q92731); assay: qHTS assay to identify small molecule agonists of the estrogen receptor beta (ER-beta) signaling pathway (AID 1259377; active means well fitted activation curve with a large enough effect in the signal ratio in the repeat runs, not every such curve was filed as active; the % refers to the signal ratio)
Method in brief: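 Agonist mode cell assay in GripTite HEK293T cells expressing an ER-beta fusion that drives beta-lactamase from an Upstream Activator Sequence; 16 hr compound exposure at 37C, then 2 h LiveBLAzer B/G FRET substrate at room temperature, fluorescence read-out.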

[10] = biological target: Estrogen receptor beta (Homo sapiens) (UniProt Q92731); assay: qHTS assay to identify small molecule antagonists of the estrogen receptor beta (ER-beta) signaling pathway (AID 1259378; active means well fitted inhibition curve with a large enough effect in the signal ratio in the repeat runs, not every such curve was filed as active; the % refers to the signal ratio)
Method in brief: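 ER-beta-UAS-bla HEK293T cells in 2% charcoal-stripped FBS medium treated with compound plus 1nM final 17-beta-estradiol for 16 hr at 37C. Beta-lactamase reporter read by FRET substrate fluorescence after 2 hours at room temperature.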
On the % scale 0 is the no-effect control and ±100 the full control effect.

Sequence of Estrogen receptor (Homo sapiens) (P03372 whole entry, looked up): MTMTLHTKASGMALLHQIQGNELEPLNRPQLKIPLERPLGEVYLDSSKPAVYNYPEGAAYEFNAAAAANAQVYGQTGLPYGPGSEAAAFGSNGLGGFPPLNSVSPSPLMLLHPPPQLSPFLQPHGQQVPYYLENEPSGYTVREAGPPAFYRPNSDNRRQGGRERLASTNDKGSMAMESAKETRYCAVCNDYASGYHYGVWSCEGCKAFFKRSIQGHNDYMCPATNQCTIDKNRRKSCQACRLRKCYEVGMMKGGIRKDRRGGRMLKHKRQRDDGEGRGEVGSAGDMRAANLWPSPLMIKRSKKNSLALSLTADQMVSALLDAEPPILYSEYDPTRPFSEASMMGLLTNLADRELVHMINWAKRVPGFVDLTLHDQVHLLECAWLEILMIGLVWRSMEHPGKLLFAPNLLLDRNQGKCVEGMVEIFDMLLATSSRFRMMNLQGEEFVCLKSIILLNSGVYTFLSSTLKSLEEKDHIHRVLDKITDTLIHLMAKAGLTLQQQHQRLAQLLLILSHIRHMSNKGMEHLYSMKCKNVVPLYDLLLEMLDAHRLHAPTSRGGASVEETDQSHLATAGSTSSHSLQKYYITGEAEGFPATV
Sequence of Estrogen receptor beta (Homo sapiens) (Q92731 whole entry, looked up, the tested form may be a part): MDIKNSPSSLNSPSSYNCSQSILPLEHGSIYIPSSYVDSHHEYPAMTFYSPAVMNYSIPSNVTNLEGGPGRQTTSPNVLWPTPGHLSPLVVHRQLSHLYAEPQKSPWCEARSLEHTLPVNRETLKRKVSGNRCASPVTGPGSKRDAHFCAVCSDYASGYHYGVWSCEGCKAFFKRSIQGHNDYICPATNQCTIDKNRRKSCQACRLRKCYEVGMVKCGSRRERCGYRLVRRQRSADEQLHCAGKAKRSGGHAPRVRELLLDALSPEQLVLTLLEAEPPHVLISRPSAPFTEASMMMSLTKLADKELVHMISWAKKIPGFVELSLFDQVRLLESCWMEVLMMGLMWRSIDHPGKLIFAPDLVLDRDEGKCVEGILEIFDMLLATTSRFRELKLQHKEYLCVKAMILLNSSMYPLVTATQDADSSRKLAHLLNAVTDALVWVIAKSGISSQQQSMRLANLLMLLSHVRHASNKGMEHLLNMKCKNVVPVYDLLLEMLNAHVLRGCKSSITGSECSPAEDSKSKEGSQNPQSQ
Sequence of Thyrotropin receptor (Homo sapiens) (P16473 whole entry, looked up): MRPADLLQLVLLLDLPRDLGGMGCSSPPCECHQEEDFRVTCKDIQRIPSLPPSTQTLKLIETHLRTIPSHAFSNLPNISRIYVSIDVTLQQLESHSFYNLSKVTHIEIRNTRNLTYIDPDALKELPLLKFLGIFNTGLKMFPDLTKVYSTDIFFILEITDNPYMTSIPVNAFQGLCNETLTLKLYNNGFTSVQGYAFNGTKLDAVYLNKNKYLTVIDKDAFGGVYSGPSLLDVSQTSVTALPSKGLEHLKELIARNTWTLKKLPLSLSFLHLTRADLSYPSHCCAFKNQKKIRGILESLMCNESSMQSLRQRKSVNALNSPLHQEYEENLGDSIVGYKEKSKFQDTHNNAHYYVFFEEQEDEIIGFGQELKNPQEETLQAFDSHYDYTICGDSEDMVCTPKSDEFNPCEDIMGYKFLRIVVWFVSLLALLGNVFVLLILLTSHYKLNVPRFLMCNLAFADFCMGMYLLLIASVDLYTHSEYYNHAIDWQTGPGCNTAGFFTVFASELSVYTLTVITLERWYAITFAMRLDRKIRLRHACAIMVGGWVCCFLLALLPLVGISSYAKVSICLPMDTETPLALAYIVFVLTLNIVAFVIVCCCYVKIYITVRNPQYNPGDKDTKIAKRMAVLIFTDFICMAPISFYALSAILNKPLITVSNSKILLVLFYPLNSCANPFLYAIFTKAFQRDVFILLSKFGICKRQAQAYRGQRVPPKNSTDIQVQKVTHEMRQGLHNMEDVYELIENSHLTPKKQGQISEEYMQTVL
Sequence of Androgen receptor (Homo sapiens) (P10275 whole entry, looked up): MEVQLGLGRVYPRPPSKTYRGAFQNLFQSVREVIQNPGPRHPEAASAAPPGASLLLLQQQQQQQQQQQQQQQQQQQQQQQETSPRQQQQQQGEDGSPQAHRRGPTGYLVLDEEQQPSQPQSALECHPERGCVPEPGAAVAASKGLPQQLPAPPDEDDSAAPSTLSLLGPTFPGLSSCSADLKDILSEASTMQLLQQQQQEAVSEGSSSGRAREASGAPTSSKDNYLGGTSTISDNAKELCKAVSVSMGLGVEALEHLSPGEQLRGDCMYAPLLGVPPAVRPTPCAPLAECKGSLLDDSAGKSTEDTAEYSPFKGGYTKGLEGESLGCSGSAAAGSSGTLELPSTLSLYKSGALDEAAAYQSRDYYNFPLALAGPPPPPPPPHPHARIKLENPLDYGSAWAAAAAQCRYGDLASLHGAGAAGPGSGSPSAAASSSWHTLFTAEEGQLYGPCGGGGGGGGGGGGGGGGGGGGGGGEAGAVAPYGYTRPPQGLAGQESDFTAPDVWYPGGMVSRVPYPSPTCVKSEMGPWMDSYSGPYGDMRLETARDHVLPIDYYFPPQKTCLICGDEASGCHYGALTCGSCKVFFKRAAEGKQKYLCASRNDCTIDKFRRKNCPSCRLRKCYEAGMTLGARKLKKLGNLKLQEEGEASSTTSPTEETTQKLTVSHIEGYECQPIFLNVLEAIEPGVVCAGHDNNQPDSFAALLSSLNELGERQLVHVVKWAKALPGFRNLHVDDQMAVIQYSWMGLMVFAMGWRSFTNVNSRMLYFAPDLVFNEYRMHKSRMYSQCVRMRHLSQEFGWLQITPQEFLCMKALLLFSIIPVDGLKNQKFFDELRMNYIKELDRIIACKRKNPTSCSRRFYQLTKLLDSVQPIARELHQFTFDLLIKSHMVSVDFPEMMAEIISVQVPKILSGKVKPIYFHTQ

CC(CC=O)CCCC(C)(C)O (stereo not drawn)
inactive: Potency [1] | Potency [2] | Potency [3] | Potency [4] | outcome [5] | outcome [6] | outcome [7] | outcome [8]

O=C(NCC(O)CO)c1c(I)c(C(=O)NCC(O)CO)c(I)c(N(CCO)C(=O)CO)c1I (stereo not drawn)
inactive: Potency [1] | Potency [9] | Potency [2] | outcome [5] | outcome [7] | outcome [8]

C=C(C)C(=O)OCCN(CC)CC
inactive: Potency [1] | Potency [2] | Potency [3] | Potency [4] | outcome [5] | outcome [7] | outcome [8]

CCC(C=O)CC
inactive: Potency [1] | Potency [9] | Potency [2] | Potency [3] | outcome [5] | outcome [7] | outcome [8]

CC(CO)c1ccccc1 (stereo not drawn)
inactive: Potency [1] | outcome [10] | Potency [2] | Potency [3] | Potency [4] | outcome [5] | outcome [6] | outcome [7] | outcome [8]

COc1ccc(S(=O)(=O)N2c3ccc(Cl)cc3[C@@](O)(c3ccccc3Cl)[C@H]2C(=O)N2CCC[C@@H]2C(N)=O)cc1OC
inactive: Potency [1] | Potency [2] | Potency [3] | outcome [5] | outcome [6]

O=C(O)c1cc(Cl)cc([N+](=O)[O-])c1Cl
inactive: Potency [1] | Potency [2] | Potency [3] | Potency [4] | outcome [5] | outcome [6] | outcome [7] | outcome [8]

C#CC(C)N(C)C(=O)Nc1ccc(Cl)cc1 (stereo not drawn)
inactive: Potency [1] | Potency [9] | Potency [2] | Potency [4] | outcome [5]

NC(CO)C(=O)NNCc1ccc(O)c(O)c1O (stereo not drawn)
active: Potency [4] 13.3 µM
inactive: Potency [1] | Potency [2] | Potency [3] | outcome [5] | outcome [6] | outcome [7]

CC1=CCC(C(C)C)=CC1
inactive: Potency [1] | Potency [2] | Potency [3] | outcome [5] | outcome [6]

NNc1nnc(NN)c2ccccc12
inactive: Potency [1] | Potency [9] | Potency [2] | outcome [5] | outcome [7]

CC1=C(C(=O)O)N2C(=O)[C@@H](NC(=O)[C@H](N)c3ccc(O)cc3)[C@H]2SC1
inactive: Potency [1] | Potency [9] | Potency [2] | outcome [5] | outcome [7] | outcome [8]

COc1cc2c(cc1OC)C(=O)CC2
inactive: Potency [1] | Potency [2] | Potency [3] | Potency [4] | outcome [5] | outcome [6] | outcome [7] | outcome [8]

COC(=O)c1ccccc1C(=O)c1ccc(OCCN2CCCCC2)cc1
inactive: Potency [1] | Potency [9] | Potency [2] | outcome [5] | outcome [6] | outcome [7] | outcome [8]

Cc1[nH]cnc1-c1ccc(Cl)cc1
inactive: Potency [1] | Potency [2] | Potency [3] | Potency [4] | outcome [5] | outcome [6] | outcome [7] | outcome [8]

CCC(CC)CO
inactive: Potency [1] | Potency [2] | Potency [3] | Potency [4] | outcome [5] | outcome [6] | outcome [7] | outcome [8]

Cc1ccccc1C(=O)Nc1ccc(C(=O)N2CCCC(N(C)C)c3ccccc32)cc1 (stereo not drawn)
active: Potency [1] 15 µM
inactive: Potency [9] | Potency [2] | outcome [5] | outcome [6] | outcome [7]

FC(F)(F)c1ccccc1-n1ccnc1
inactive: Potency [1] | Potency [2] | Potency [3] | outcome [5]

CCCCCOC(=O)CCC
inactive: Potency [1] | Potency [9] | Potency [2] | outcome [5] | outcome [7]

O=C(CCN1CCN(CCO)CC1)N1c2ccccc2Sc2ccc(C(F)(F)F)cc21
inactive: Potency [1] | Potency [2] | Potency [3] | Potency [4] | outcome [5] | outcome [6] | outcome [7]

Cc1ccc2ccc(Cl)cc2n1
inactive: Potency [1] | Potency [2] | Potency [3] | Potency [4] | outcome [5] | outcome [6] | outcome [7] | outcome [8]

CC(C)(C)c1n[nH]c(=S)n(N)c1=O
inactive: Potency [1] | Potency [2] | Potency [3] | outcome [5] | outcome [6] | outcome [7]

CCCCCCCCCCCCCC
inactive: Potency [1] | Potency [9] | Potency [2] | Potency [3] | outcome [5] | outcome [7] | outcome [8]

OC[C@H](Cc1cccc(O)c1)[C@H](CO)Cc1cccc(O)c1
active: Potency [1] 62.6 µM
inactive: Potency [2]

O=C(OCc1ccccc1)C(=O)OCc1ccccc1
inactive: Potency [1] | Potency [9] | Potency [2] | Potency [4] | outcome [5] | outcome [6] | outcome [7]

CC(=O)N[C@@H](CCC(=O)O)C(=O)O
inactive: Potency [1] | Potency [9] | Potency [2] | Potency [3] | outcome [5] | outcome [7] | outcome [8]

CCOc1cc([N+](=O)[O-])c(OCC)cc1N1CCOCC1
inactive: Potency [1] | Potency [9] | Potency [3] | outcome [5] | outcome [6] | outcome [7] | outcome [8]

O=S(O)(O)=S
inactive: activity change, negative = inhibition [1] 0.751% [at 8.39 µM] | activity, negative = inhibition [10] 6.44% [at 8.39 µM] | activity change, negative = cytotoxicity [2] 1.18% [at 8.39 µM] | activity change, negative = cytotoxicity [5] 4.48% [at 8.39 µM] | activation [6] 0.31% [at 8.39 µM] | cAMP activity change [7] 0.958% [at 8.39 µM] | activity change, negative = inhibition [8] 2.15% [at 8.39 µM]

BrCc1cccc(Oc2ccccc2)c1
inactive: Potency [1] | outcome [10] | Potency [2] | Potency [3] | Potency [4] | outcome [5] | outcome [7] | outcome [8]

O=C1c2ccccc2C(=O)C1c1ccccc1
inactive: Potency [1] | Potency [2] | Potency [3] | outcome [5] | outcome [6] | outcome [7] | outcome [8]

CC1(CO)CN(c2ccccc2)NC1=O (stereo not drawn)
inactive: Potency [1] | Potency [2] | Potency [4] | outcome [7]

CN=C(NC#N)Nc1ccc(C2=NNC(=O)CC2C)cc1 (stereo not drawn)
inactive: Potency [1] | Potency [2] | Potency [3] | outcome [5] | outcome [7] | outcome [8]

CC1COc2ccccc2N1 (stereo not drawn)
inactive: Potency [1] | Potency [2] | Potency [3] | outcome [5] | outcome [7] | outcome [8]

CCOC(=O)/C=C/c1ccccc1
inactive: Potency [1] | Potency [2] | outcome [5] | outcome [6] | outcome [7]

Cc1c(I)c(=O)n(-c2ccccc2)n1C
inactive: Potency [1] | Potency [2] | Potency [3] | outcome [5] | outcome [6] | outcome [7] | outcome [8]

Cc1cc(NC(=O)C2=C(O)c3ccccc3S(=O)(=O)N2C)no1
inactive: Potency [1] | Potency [2] | Potency [3] | outcome [5] | outcome [7]

C=Cc1ccccn1
inactive: Potency [1] | Potency [2] | Potency [3] | outcome [5] | outcome [7] | outcome [8]

CC(=O)c1sc(C)nc1C
inactive: Potency [1] | Potency [2] | Potency [3] | outcome [5] | outcome [7]

CCOC(=O)c1ncn2c1CN(C)C(=O)c1cc(F)ccc1-2
inactive: Potency [1] | Potency [2] | Potency [4] | outcome [5] | outcome [6] | outcome [7] | outcome [8]

CCOCCOC(=O)/C=C/c1ccc(OC)cc1
inactive: Potency [1] | Potency [2] | Potency [3] | outcome [5] | outcome [6] | outcome [7]

CO[C@@H]1[C@@H](OC(N)=O)[C@@H](O)[C@H](Oc2ccc3c(O)c(NC(=O)c4ccc(O)c(CC=C(C)C)c4)c(=O)oc3c2C)OC1(C)C
inactive: Potency [1] | Potency [2] | Potency [3] | outcome [5] | outcome [6] | outcome [7] | outcome [8]

Cc1cccc(C)c1OCC(C)N (stereo not drawn)
inactive: Potency [1] | Potency [2] | Potency [3] | outcome [5] | outcome [6] | outcome [7] | outcome [8]

C=C(C)C(=O)OCCNC(C)(C)C
inactive: Potency [1] | Potency [2] | Potency [3] | outcome [5] | outcome [7]

CCCCCCN
inactive: Potency [2] | Potency [3] | outcome [5] | outcome [6] | outcome [7]
active: Potency [1] 61.1 µM

COc1ccc2nc(SCc3ncc(C)c(OC)c3C)[nH]c2c1
inactive: Potency [1] | Potency [2] | Potency [4] | outcome [5] | outcome [6] | outcome [7] | outcome [8]

CC(C)C(=O)OCCc1ccccc1
inactive: Potency [1] | Potency [2] | Potency [3] | outcome [5] | outcome [6] | outcome [7] | outcome [8]

Cc1cc2cc3c(C)cc(=O)oc3c(C)c2o1
inactive: Potency [1] | Potency [2] | Potency [3] | outcome [5] | outcome [6] | outcome [7] | outcome [8]

CCOC(=O)c1ccc(OC(=O)CCCCCN=C(N)N)cc1
inactive: Potency [1] | Potency [2] | outcome [5] | outcome [6] | outcome [7]

COCCOC(=O)C1=C(C)NC(C)=C(C(=O)OC(C)C)C1c1cccc([N+](=O)[O-])c1 (stereo not drawn)
inactive: Potency [1] | Potency [2] | Potency [3] | outcome [5] | outcome [6] | outcome [7] | outcome [8]

C[Si](C)=O
inactive: activity change, negative = inhibition [1] 4.44% [at 8.39 µM] | activity change, negative = cytotoxicity [2] -1.72% [at 8.39 µM] | activity change, negative = cytotoxicity [3] 5.93% [at 8.39 µM] | activity change, negative = cytotoxicity [5] 0.879% [at 8.39 µM] | cAMP activity change [7] -4.18% [at 8.39 µM] | activity change, negative = inhibition [8] -2.39% [at 8.39 µM]
